# From PubChem BioAssay
# Inconclusive results are not listed. The source made the active and inactive calls. Unless noted, cut-off not given; nearly all actives show AC50 up to about 26 µM.
# Columns and labels:
# [1] = viability loss in pontine glioma line – cell-based, SU-DIPG-XVII, MIPE5.0, CellTiter-Glo, qHTS, dose response (AID 1347060); conditions: CellTiter-Glo ATP luminescence;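 on AC50: cells exposed to compound for 48 hours before viability readout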
# [2] = test system: Hepatitis C virus NS3 helicase; assay: blockers of NS3h binding to ssDNA – biochemical, fluorescence polarization, LOPAC1280 library, primary screen (AID 687035; in the data active means inhibition above about 37%); conditions: Purified HCV NS3 helicase, Cy5-dT15 ssDNA binding fluorescence polarization; stronger effect = higher value; concentration not given here
# [3] = compounds altering Cy5-DNA-NS3h complex signal – biochemical, LOPAC1280, artefact control for HCV NS3 helicase inhibitor project (AID 687037; call rule not given here); conditions: Cy5-DNA-NS3h complex fluorescence interference counterscreen
# [4] = viability loss in pontine glioma line – cell-based, SU-DIPG-XIII, MIPE4.0, CellTiter-Glo, qHTS, dose response (AID 1347061; cut-off not given, nearly all actives have AC50 up to about 37 µM;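 further: cells exposed to compound for 48 hours before readout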); conditions: CellTiter-Glo ATP luminescence
# [5] = viability loss in pontine glioma line – cell-based, SU-DIPG-XIII, MIPE5.0, CellTiter-Glo, qHTS, dose response (AID 1347064; cut-off not given, nearly all actives have AC50 up to about 23 µM;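 on AC50: cells exposed to compound for 48 hours before the viability read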); conditions: CellTiter-Glo ATP luminescence
# [6] = compounds altering circadian rhythm period length – cell-based, LOPAC library, luminescence reporter (AID 2774; call rule not given here;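 further: values are relative to mean of DMSO wells on each plate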); conditions: circadian reporter cells, at 7 µM, actives lie on both sides
# [7] = compounds altering HSF1 focus formation in cells – imaging, Selleck Cancer Library (AID 1347162; in the data active means plate-normalised HSF1 focus index below about 0.46); conditions: human cells, HSF1 nuclear foci imaging, at 10 µM; SSMD: measured here: HSF1 foci SSMD mean; cell count: measured here: cell number; plate-normalised HSF1 focus index: stronger effect = lower value
# [8] = target: NAD(+) hydrolase SARM1 (Homo sapiens) (UniProt Q6SZW1); assay: blocking NAD cleavage by SARM1 SAM-TIR – cell lysate, NAD-Glo luminescence (AID 1508614;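 active means compound whose remaining NAD level is above about 45 nM, limit read from the data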); conditions: SAM-TIR HEK293T lysate NADase, at 1 µM, stronger effect = higher value
# Chain of NAD(+) hydrolase SARM1 (Homo sapiens) (Q6SZW1 whole entry, looked up): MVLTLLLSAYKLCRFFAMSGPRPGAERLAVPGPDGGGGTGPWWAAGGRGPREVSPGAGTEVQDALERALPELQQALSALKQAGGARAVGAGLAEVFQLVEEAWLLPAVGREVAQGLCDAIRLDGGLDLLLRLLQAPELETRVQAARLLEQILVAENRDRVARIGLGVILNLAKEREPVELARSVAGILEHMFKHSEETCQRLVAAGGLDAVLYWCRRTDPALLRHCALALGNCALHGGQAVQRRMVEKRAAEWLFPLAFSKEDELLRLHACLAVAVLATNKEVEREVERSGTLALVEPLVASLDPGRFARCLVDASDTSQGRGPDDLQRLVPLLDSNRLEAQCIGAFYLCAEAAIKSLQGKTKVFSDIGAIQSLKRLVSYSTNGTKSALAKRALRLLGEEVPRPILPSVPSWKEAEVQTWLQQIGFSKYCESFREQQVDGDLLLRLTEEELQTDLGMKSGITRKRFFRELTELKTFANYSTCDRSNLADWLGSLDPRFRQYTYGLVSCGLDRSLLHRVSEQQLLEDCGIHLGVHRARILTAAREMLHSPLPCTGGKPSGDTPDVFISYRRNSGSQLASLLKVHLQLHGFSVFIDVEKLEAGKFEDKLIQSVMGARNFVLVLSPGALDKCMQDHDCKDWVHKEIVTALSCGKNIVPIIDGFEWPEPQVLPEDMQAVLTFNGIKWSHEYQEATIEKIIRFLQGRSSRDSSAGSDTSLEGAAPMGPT
structure (smiles),measurement,setting,value
CN1CCCN=C1/C=C/c1cccs1,outcome,[1],inactive
CC(C)(C)C(=O)Oc1ccc(S(=O)(=O)Nc2ccccc2C(=O)NCC(=O)O)cc1,inhibition,[2],-5% (inactive)
same,fluorescence ratio (interference),[3],0.9 (inactive)
same,outcome,[1],inactive
same,outcome,[4],inactive
same,outcome,[5],inactive
Clc1ccc(C(Cn2ccnc2)OCc2ccc(Sc3ccccc3)cc2)c(Cl)c1 (stereo not given),AC50,[1],20.9 µM (active)
same,AC50,[5],20.9 µM (active)
N[C@@H](Cc1c[nH]c2ccc(O)cc12)C(=O)O,period change,[6],-0.25 h (inactive)
same,inhibition,[2],-3% (inactive)
same,fluorescence ratio (interference),[3],1 (inactive)
same,outcome,[1],inactive
same,outcome,[4],inactive
same,outcome,[5],inactive
C=CC(=O)Nc1cc2c(Nc3ccc(F)c(Cl)c3)ncnc2cc1OCCCN1CCOCC1,AC50,[1],6.61 µM (active)
same,AC50,[5],9.34 µM (active)
CCC1=C[C@@H]2CN(C1)Cc1c([nH]c3ccccc13)[C@@](C(=O)OC)(c1cc3c(cc1OC)N(C)[C@H]1[C@@](O)(C(=O)OC)[C@H](OC(C)=O)[C@]4(CC)C=CCN5CC[C@]31[C@@H]54)C2,AC50,[1],0.204 µM (active)
same,AC50,[5],2.29 µM (active)
same,SSMD,[7],1.19
same,cell count,[7],6320
same,plate-normalised HSF1 focus index,[7],1.08 (inactive)
COCCCN1CCC(NC(=O)c2cc(Cl)c(N)c3c2OCC3)CC1,outcome,[1],inactive
Cc1nnc(C(=O)NC(C)(C)c2nc(C(=O)NCc3ccc(F)cc3)c(O)c(=O)n2C)o1,outcome,[1],inactive
same,outcome,[4],inactive
NCCCC(N)(C(=O)O)C(F)F (stereo not given),period change,[6],-0.04 h (inactive)
same,inhibition,[2],-3% (inactive)
same,fluorescence ratio (interference),[3],1 (inactive)
same,outcome,[1],inactive
same,outcome,[5],inactive
CC(=O)N[C@H]1[C@H]([C@H](O)[C@H](O)CO)OC(C(=O)O)=C[C@@H]1N=C(N)N,outcome,[4],inactive
NC(=O)c1ncn([C@@H]2O[C@H](CO)[C@@H](O)[C@H]2O)c1N,outcome,[1],inactive
same,outcome,[4],inactive
same,outcome,[5],inactive
same,remaining NAD,[8],10 nM (inactive)
O=C(O)c1ccc(-n2nc(-c3ccccc3O)nc2-c2ccccc2O)cc1,AC50,[1],16.6 µM (active)
COc1ccc2cccc(CCNC(C)=O)c2c1,outcome,[4],inactive
same,outcome,[5],inactive
O=[N+]([O-])c1cncn1CCN1CCOCC1,outcome,[1],inactive
same,outcome,[5],inactive
CC(C(=O)O)c1ccc2c(c1)CC(=O)c1ccccc1S2 (stereo not given),outcome,[1],inactive
same,AC50,[4],0.0059 µM (active)
same,outcome,[5],inactive
Cc1cc(=O)c2c(O)c3c(O)cc(=O)c4c3c3c(cc(O)c1c23)C(C)(C)C=4O,AC50,[4],11.8 µM (active)
CC1(C)CCC(C)(C)c2cc(NC(=O)c3ccc(C(=O)O)cc3)ccc21,outcome,[1],inactive
same,AC50,[4],23.5 µM (active)
same,outcome,[5],inactive
CCCCc1oc2ccc(NS(C)(=O)=O)cc2c1C(=O)c1ccc(OCCCN(CCCC)CCCC)cc1,AC50,[1],13.2 µM (active)
same,AC50,[4],18.7 µM (active)
same,AC50,[5],11.8 µM (active)
CNC(=O)c1ccccc1Sc1ccc2c(/C=C/c3ccccn3)n[nH]c2c1,AC50,[1],1.32 µM (active)
same,AC50,[5],1.48 µM (active)
same,SSMD,[7],5.16
same,cell count,[7],7390
same,plate-normalised HSF1 focus index,[7],1.18 (inactive)
O=P(O)(O)C(O)(Cn1ccnc1)P(=O)(O)O,outcome,[1],inactive
same,outcome,[4],inactive
same,outcome,[5],inactive
CN(C)C(=O)COC(=O)Cc1ccc(OC(=O)c2ccc(N=C(N)N)cc2)cc1,outcome,[1],inactive
same,outcome,[5],inactive
Cc1ccc(Nc2nccc(N(C)c3ccc4c(C)n(C)nc4c3)n2)cc1S(N)(=O)=O,AC50,[1],3.32 µM (active)
same,AC50,[5],3.72 µM (active)
same,SSMD,[7],1.61
same,cell count,[7],7340
same,plate-normalised HSF1 focus index,[7],1.1 (inactive)
O=C(Nc1ccc(S(=O)(=O)N2CCOCC2)cc1)c1cc(Cl)ccc1NS(=O)(=O)c1ccc(Cl)s1,outcome,[1],inactive
COC(c1ccccc1)(c1ccccc1)[C@H](Oc1nc(C)cc(C)n1)C(=O)O,outcome,[4],inactive
Cc1ccccc1C(=O)Nc1ccc(C(=O)N2CCCC(O)c3cc(Cl)ccc32)c(C)c1 (stereo not given),outcome,[1],inactive
same,outcome,[4],inactive
O=c1cc(O)c(Cl)c[nH]1,outcome,[1],inactive
same,outcome,[4],inactive
same,outcome,[5],inactive
CC(C)OC(=O)OCOP(=O)(CO[C@H](C)Cn1cnc2c(N)ncnc21)OCOC(=O)OC(C)C,outcome,[4],inactive
N=C(N)c1ccc2cc(OC(=O)c3ccc(N=C(N)N)cc3)ccc2c1,outcome,[4],inactive
same,outcome,[5],inactive
C[C@]12CCC(=O)C=C1[C@@H]1C[C@@H]1[C@H]1[C@@H]3[C@@H]4C[C@@H]4[C@@]4(CCC(=O)O4)[C@@]3(C)CC[C@@H]12,outcome,[1],inactive
same,outcome,[4],inactive
same,outcome,[5],inactive
same,remaining NAD,[8],10 nM (inactive)
CC(C)C[C@H](NC(=O)[C@H](CCc1ccccc1)NC(=O)CN1CCOCC1)C(=O)N[C@@H](Cc1ccccc1)C(=O)N[C@@H](CC(C)C)C(=O)[C@@]1(C)CO1,AC50,[1],0.0148 µM (active)
same,AC50,[5],0.00742 µM (active)
CC(=O)OCC(=O)[C@@]12N=C(C)O[C@@H]1C[C@H]1[C@@H]3CCC4=CC(=O)C=C[C@]4(C)[C@H]3[C@@H](O)C[C@@]12C,outcome,[1],inactive
same,outcome,[4],inactive
same,outcome,[5],inactive
same,remaining NAD,[8],10 nM (inactive)
N#Cc1c(N(CC(=O)O)CC(=O)O)sc(C(=O)O)c1CC(=O)O,outcome,[1],inactive
same,outcome,[4],inactive
same,outcome,[5],inactive
c1cnc2cc3c(cc2n1)C1CNCC3C1,outcome,[1],inactive
same,outcome,[4],inactive
same,outcome,[5],inactive
Cc1cc2c(cc1CC(=O)c1sccc1S(=O)(=O)Nc1onc(C)c1Cl)OCO2,outcome,[1],inactive
CCOC(=O)c1c(C)n(C)c2ccc(O)cc12,outcome,[1],inactive
CCOC(=O)c1ccc(C#Cc2ccc3c(c2)C(C)(C)CCS3)nc1,AC50,[1],26.3 µM (active)
Cc1ccc(C(=O)c2cc(O)c(O)c([N+](=O)[O-])c2)cc1,outcome,[1],inactive
same,outcome,[4],inactive
same,outcome,[5],inactive
CCC(C)(C)c1ccc(CC(C)CN2C[C@@H](C)O[C@@H](C)C2)cc1 (stereo not given in full),remaining NAD,[8],10 nM (inactive)
O=C(O)c1cccc(-c2noc(-c3ccccc3F)n2)c1,outcome,[4],inactive
COC(=O)N[C@H](C(=O)N[C@@H](Cc1ccccc1)[C@@H](O)CN(Cc1ccc(-c2ccccn2)cc1)NC(=O)[C@@H](NC(=O)OC)C(C)(C)C)C(C)(C)C,outcome,[4],inactive
COc1cc(NCc2ccc3nc(N)nc(N)c3c2C)cc(OC)c1OC,AC50,[5],7.42 µM (active)
